# Test results from PubChem BioAssay AID1159580 (chemical genetic matrix, 2015).
# Hit rate of the full screen: of about 5,500 compounds, about 2,000 (36%) were called active. Another 18% or so got no clear call; they are omitted. This is one part of the list. A number with no mark means an inactive call. Rule as the data show it: active = normalized growth mostly below about 0.91 (no sharp cut-off); inconclusive = no clear call, values can overlap the other calls; inactive = mostly above about 0.92.
# Experiment: chemical genetic growth profiling, strain panel (AID 1159580);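 also: tested at 20 µM; growth read once vehicle control cultures reached saturation at 30 °C; 1 = growth at the plate median or of vehicle wells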
# Conditions: S. cerevisiae deletion strains, growth OD
smiles,measurement,setting,value
COc1cccc(-c2cc(=O)c3ccc(OC)cc3o2)c1,normalized growth,"locus YJR043C, strain POL32, stronger effect = lower value",0.866
same,normalized growth,"locus YJR075W, strain HOC1, stronger effect = lower value",0.994
same,normalized growth,"locus YKL009W, strain mrt4, stronger effect = lower value",0.828 (active)
same,normalized growth,"locus YKL068W, stronger effect = lower value",0.931 (active)
same,normalized growth,"locus YKL085W, strain MDH1 (second series), stronger effect = lower value",0.845 (active)
same,normalized growth,"locus YKL085W, strain MDH1, stronger effect = lower value",0.845 (active)
same,normalized growth,"locus YKL160W, strain elf1, stronger effect = lower value",0.933
same,normalized growth,"locus YKL190W, strain CNB1, stronger effect = lower value",0.952
same,normalized growth,"locus YKR001C, strain vps1, stronger effect = lower value",1.06
same,normalized growth,"locus YKR026C, strain gcn3, stronger effect = lower value",0.91 (active)
same,normalized growth,"locus YKR091W, strain srl3, stronger effect = lower value",0.958
same,normalized growth,"locus YLL001W, strain dnm1, stronger effect = lower value",0.922
same,normalized growth,"locus YLL026W, stronger effect = lower value",0.94
same,normalized growth,"locus YLL041C, strain sdh2, stronger effect = lower value",0.951
same,normalized growth,"locus YLR027C, strain aat2, stronger effect = lower value",0.934
same,normalized growth,"locus YLR039C, strain RIC1, stronger effect = lower value",0.983
same,normalized growth,"locus YLR058C, strain SHM2, stronger effect = lower value",0.999
same,normalized growth,"locus YLR102C, strain apc9, stronger effect = lower value",1.03
same,normalized growth,"locus YLR221C, strain rsa3, stronger effect = lower value",0.91
same,normalized growth,"locus YLR258W, strain gsy2, stronger effect = lower value",0.93
same,normalized growth,"locus YLR262C, strain YPT6 (second series), stronger effect = lower value",0.916
same,normalized growth,"locus YLR262C, strain YPT6, stronger effect = lower value",0.989
same,normalized growth,"locus YLR268W, strain sec22, stronger effect = lower value",0.994
same,normalized growth,"locus YLR320W, strain mms22, stronger effect = lower value",0.824 (active)
same,normalized growth,"locus YLR330W, strain CHS5, stronger effect = lower value",1.02
same,normalized growth,"locus YLR342W, strain FKS1 (second series), stronger effect = lower value",0.839
same,normalized growth,"locus YLR342W, strain FKS1, stronger effect = lower value",0.951
same,normalized growth,"locus YLR357W, strain rsc2, stronger effect = lower value",0.856
same,normalized growth,"locus YLR370C, strain arc18, stronger effect = lower value",0.948
same,normalized growth,"locus YLR371W, strain rom2, stronger effect = lower value",0.965
same,normalized growth,"locus YLR384C, strain iki3, stronger effect = lower value",0.962
same,normalized growth,"locus YLR418C, strain cdc73, stronger effect = lower value",0.948
same,normalized growth,"locus YML016C, strain PPZ1, stronger effect = lower value",0.998
same,normalized growth,"locus YML032C, strain rad52, stronger effect = lower value",0.954
same,normalized growth,"locus YML120C, strain ndi1, stronger effect = lower value",0.92
same,normalized growth,"locus YML124C, strain tub3, stronger effect = lower value",1.13 [resistant] (active)
same,normalized growth,"locus YMR058W, strain fet3, stronger effect = lower value",0.938
same,normalized growth,"locus YMR078C, strain ctf18, stronger effect = lower value",1.1 [resistant] (active)
same,normalized growth,"locus YMR125W, strain sto1, stronger effect = lower value",0.941
same,normalized growth,"locus YMR129W, stronger effect = lower value",0.971
same,normalized growth,"locus YMR205C, strain PFK2, stronger effect = lower value",0.871 (active)
same,normalized growth,"locus YMR223W, strain ubp8, stronger effect = lower value",1
same,normalized growth,"locus YMR231W, strain pep5, stronger effect = lower value",0.97
same,normalized growth,"locus YMR263W, strain SAP30, stronger effect = lower value",0.896
same,normalized growth,"locus YMR307W, strain GAS1, stronger effect = lower value",0.734
same,normalized growth,"locus YNL067W, strain RPL9B, stronger effect = lower value",0.944
same,normalized growth,"locus YNL071W, strain lat1, stronger effect = lower value",0.813 (active)
same,normalized growth,"locus YNL128W, strain TEP1, stronger effect = lower value",1.02
same,normalized growth,"locus YNL153C, strain GIM3, stronger effect = lower value",0.997
same,normalized growth,"locus YNL209W, strain ssb2, stronger effect = lower value",0.977
same,normalized growth,"locus YNL233W, strain BNI4, stronger effect = lower value",0.942
same,normalized growth,"locus YNL248C, strain rpa49, stronger effect = lower value",0.927
same,normalized growth,"locus YNL250W, strain rad50, stronger effect = lower value",0.969
same,normalized growth,"locus YNL271C, strain bni1, stronger effect = lower value",0.938
same,normalized growth,"locus YNL298W, strain CLA4, stronger effect = lower value",0.924
same,normalized growth,"locus YNL307C, strain MCK1, stronger effect = lower value",0.842 (active)
same,normalized growth,"locus YNL322C, strain KRE1 (second series), stronger effect = lower value",0.959
same,normalized growth,"locus YNL322C, strain KRE1, stronger effect = lower value",0.958
same,normalized growth,"locus YNR049C, strain mso1, stronger effect = lower value",0.953
same,normalized growth,"locus YNR052C, strain pop2, stronger effect = lower value",1.14 [resistant] (active)
same,normalized growth,"locus YOL006C, strain TOP1, stronger effect = lower value",0.659
same,normalized growth,"locus YOL012C, strain htz1",0.755
same,normalized growth,"locus YOL147C, strain pex11, stronger effect = lower value",1.08 [resistant] (active)
same,normalized growth,"locus YOR001W, strain rrp6, stronger effect = lower value",0.94
same,normalized growth,"locus YOR061W, strain CKA2, stronger effect = lower value",0.951
same,normalized growth,"locus YOR069W, strain VPS5, stronger effect = lower value",0.958
same,normalized growth,"locus YOR070C, strain gyp1, stronger effect = lower value",0.942
same,normalized growth,"locus YOR080W, strain dia2, stronger effect = lower value",0.947
same,normalized growth,"locus YOR083W, strain WHI5, stronger effect = lower value",0.91
same,normalized growth,"locus YOR106W, strain vam3, stronger effect = lower value",0.922
same,normalized growth,"locus YOR136W, strain idh2, stronger effect = lower value",1.18 [resistant] (active)
same,normalized growth,"locus YOR144C, strain elg1, stronger effect = lower value",1.18 [resistant] (active)
same,normalized growth,"locus YOR184W, strain ser1, stronger effect = lower value",0.959
same,normalized growth,"locus YOR265W, strain rbl2, stronger effect = lower value",0.942
same,normalized growth,"locus YOR270C, strain vph1, stronger effect = lower value",0.71 (active)
same,normalized growth,"locus YOR290C, strain snf2, stronger effect = lower value",0.84 (active)
same,normalized growth,"locus YOR316C, strain cot1, stronger effect = lower value",1.1 [resistant] (active)
same,normalized growth,"locus YPL051W, strain arl3, stronger effect = lower value",0.932
same,normalized growth,"locus YPL055C, strain LGE1, stronger effect = lower value",0.873
same,normalized growth,"locus YPL078C, strain atp4, stronger effect = lower value",0.91
same,normalized growth,"locus YPL106C, strain sse1, stronger effect = lower value",0.84 (active)
same,normalized growth,"locus YPL240C, strain hsp82, stronger effect = lower value",0.952
same,normalized growth,"locus YPL241C, strain CIN2, stronger effect = lower value",0.966
same,normalized growth,"locus YPR119W, strain clb2, stronger effect = lower value",1.03
same,normalized growth,"locus YPR141C, strain kar3, stronger effect = lower value",1
same,normalized growth,"locus YPR163C, strain tif3, stronger effect = lower value",1.03
same,normalized growth,"locus YPR167C, strain met16, stronger effect = lower value",1.04
same,normalized growth,"strain wtn01, stronger effect = lower value",1.05
